Results on one molecule are retold here after the supplement of paper PMC8728848.

What all share (assay): glycan array binding signal (z-score within array); higher = stronger binding
Holding throughout (settings): glycan notation: IUPAC condensed, linker removed

For test [1], the target named is Fuc(a1-2)Gal(b1-3)[Fuc(a1-4)]GlcNAc(b1-3)[Gal(b1-4)GlcNAc(b1-6)]Gal(b1-4)Glc. The method, boiled down:
(§1)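 Glycan array binding is given as a within-array Z-score, which can be read as non-binding when negative. The arrays, 3228 of them, came from the Consortium for Functional Glycomics database and were retained only where the protein sequence was available. Z-scores were averaged across arrays of the same protein sequence at different concentrations or buffers and across linkers.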

In the next test the target is Fuc(a1-2)Gal(b1-4)Glc6S. An outline of the steps:
as §1

In test [2] the target is Fuc(a1-2)Gal(b1-4)GlcNAc(b1-3)Gal(b1-4)GlcNAc(b1-2)Man(a1-3)[Fuc(a1-2)Gal(b1-4)GlcNAc(b1-3)Gal(b1-4)GlcNAc(b1-2)Man(a1-6)]Man(b1-4)GlcNAc(b1-4)GlcNAc. An outline of the steps:
as §1

Test [3] concerns the target Fuc(a1-2)Gal(b1-4)[Fuc(a1-3)]GlcNAc(b1-2)Man(a1-3)[Fuc(a1-2)Gal(b1-4)[Fuc(a1-3)]GlcNAc(b1-2)Man(a1-6)]Man(b1-4)GlcNAc(b1-4)[Fuc(a1-6)]GlcNAc. The method, boiled down: as §1
Test [4] addresses Fuc(a1-2)Gal6S(b1-3)GlcNAc6S. An outline of the steps:
as §1

Test [5] addresses Fuc(a1-2)Gal6S(b1-4)Glc6S. The method, boiled down: as §1
For test [6], the target named is Fuc(a1-2)[Gal(a1-3)]Gal(b1-3)GlcNAc(b1-2)Man(a1-3)[Fuc(a1-2)[Gal(a1-3)]Gal(b1-3)GlcNAc(b1-2)Man(a1-6)]Man(b1-4)GlcNAc(b1-4)[Fuc(a1-6)]GlcNAc. The method, boiled down:
as §1

For test [7], the target named is Fuc(a1-2)[Gal(a1-3)]Gal(b1-4)GlcNAc(b1-3)GalNAc. An outline of the steps:
as §1

For test [8], the target named is Fuc(a1-2)[GalNAc(a1-3)]Gal(b1-4)[Fuc(a1-3)]GlcNAc. An outline of the steps: as §1
For test [9], the target named is Fuc(a1-3)[Gal(b1-4)]GlcNAc(b1-2)Man(a1-3)[Fuc(a1-3)[Gal(b1-4)]GlcNAc(b1-2)Man(a1-6)]Man(b1-4)GlcNAc(b1-4)GlcNAc. The method, boiled down:
as §1

Test [10] deals with Fuc(a1-3)[Gal(b1-4)]GlcNAc(b1-6)[Neu5Ac(a2-3)Gal(b1-3)]GalNAc. The method, boiled down:
as §1

A further test concerns the target Gal(a1-2)Gal. An outline of the steps: as §1
Test [11] addresses Gal(a1-3)Gal(b1-3)GlcNAc(b1-2)Man(a1-3)[Gal(a1-3)Gal(b1-3)GlcNAc(b1-2)Man(a1-6)]Man(b1-4)GlcNAc(b1-4)GlcNAc. An outline of the steps: as §1
The target of the next test is Gal(b1-3)Gal(b1-4)GlcNAc. An outline of the steps:
as §1

The target of test [12] is Gal(b1-3)[Fuc(a1-4)]GlcNAc. An outline of the steps:
as §1

Test [13] concerns the target Gal(b1-3)[Neu5Ac(a2-6)]GlcNAc. An outline of the steps: as §1
In test [14] the target is Gal(b1-3)[Neu5Ac(b2-6)]GlcNAc. An outline of the steps: as §1
Test [15] concerns the target Gal(b1-4)GlcNAc(b1-2)Man(a1-3)[Gal(b1-4)GlcNAc(b1-2)Man(a1-6)]Man(b1-4)GlcNAc(b1-4)GlcNAc. An outline of the steps: as §1
Test [16] has as its target Gal(b1-4)GlcNAc(b1-2)Man(a1-3)[Gal(b1-4)GlcNAc(b1-2)Man(a1-6)]Man(b1-4)GlcNAc(b1-4)[Fuc(a1-6)]GlcNAc. An outline of the steps: as §1
The target of test [17] is Gal(b1-4)GlcNAc(b1-2)Man(a1-3)[Man(a1-6)]Man(b1-4)GlcNAc(b1-4)GlcNAc. The method, boiled down: as §1
The target in the next test is Gal3S(b1-4)GlcNAc6S. The method, boiled down:
as §1

The next test deals with Gal3S4S(b1-4)GlcNAc. The method, boiled down: as §1
The target in test [18] is GalNAc3S(b1-4)[Fuc(a1-3)]GlcNAc. An outline of the steps: as §1
The target of a further test is Glc(a1-6)Glc(a1-6)Glc. An outline of the steps: as §1

This is one part of a sample in which the strongest signals are shown more often than they occur.

B1: Nictaba (Nicotiana tabacum), Q94EW1 (protein)
chain: MQGQWIAARDLSITWVDNPQYWTWKTVDPNIEVAELRRVAWLDIYGKIETKNLIRKTSYAVYLVFKLTDNPRELERATASLRFVNEVAEGAGIEGTTVFISKKKKLPGELGRFPHLRSDGWLEIKLGEFFNNLGEDGEVEMRLMEINDKTWKSGIIVKGFDIRPN
As for B1, the “glycan array binding signal (z-score)” value in test [1] was -0.29; with Fuc(a1-2)Gal(b1-4)Glc6S it was -0.254; in test [2], 3.54; in test [3], 5.19; in test [4], -0.381; in [5], -0.234. Besides, the “glycan array binding signal (z-score)” value in test [6] was -0.187; in test [7], -0.273; in test [8], -0.307; in [9], 5.57; in test [10] it was -0.295; with Gal(a1-2)Gal, -0.289. Also, the “glycan array binding signal (z-score)” value in [11] was -0.148; with Gal(b1-3)Gal(b1-4)GlcNAc it was -0.321; in test [12] it was -0.271; in [13] it was -0.332; in test [14] it was -0.39; in [15], 3.74. The “glycan array binding signal (z-score)” value in test [16] was 1.64; in test [17], 3.52; in the test with Gal3S(b1-4)GlcNAc6S it was -0.163; with Gal3S4S(b1-4)GlcNAc, -0.289; in [18], -0.387; with Glc(a1-6)Glc(a1-6)Glc it was -0.295.
